Test results as given in PubChem BioAssay (Tox21).
Inconclusive results are not listed. Calls of active or inactive are those of the source. Unless noted, calls follow the shape of the full dose curve.

How the values were obtained:
[1] = qHTS assay to identify small molecule agonists of the vitamin D receptor (VDR) signaling pathway - cell viability counter screen (AID 743224; active = well fitted cell-killing curve with a large enough effect in the repeat runs; also: series mostly up to about 63 µM; % is scaled to controls: 0 for no effect and ±100 for the full control effect; nearly all actives have a fitted effect of over 50% in size)
How it was run: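 Luminescence from CellTiter-Glo, read after 30 min at room temperature, reports viability of VDR-bla cells treated with compounds for 16 h at 37C in the wells used for the beta-lactamase FRET read.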

[2] = qHTS assay to identify small molecule antagonists of the vitamin D receptor (VDR) signaling pathway - cell viability counter screen (AID 743225; active = well fitted cell-killing curve with a large enough effect in the repeat runs; also: % is scaled to controls: 0 for no effect and ±100 for the full control effect; nearly all actives have a fitted effect of over 50% in size)
How it was run: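 Same-well multiplex: following 16 h treatment of HEK 293T cells carrying a UAS-driven beta-lactamase reporter with compound and agonist (3 nM final), and a 2 h FRET substrate step, CellTiter-Glo was added and luminescence read after 30 min.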

[3] = qHTS assay to identify small molecule agonists of the NFkB signaling pathway (AID 1159509; active = well fitted curve in the direction sought with a large enough effect in the signal ratio in the repeat runs, not every such curve was filed as active; the % refers to the signal ratio; also: series mostly up to about 61 µM; % is scaled to controls: 0 for no effect and ±100 for the full control effect)
How it was run: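 NFkB-bla ME-180 cells with a beta-lactamase reporter under an NF-kB response element were plated overnight, treated with compounds in DMSO for 5 hr at 37 C, then loaded with FRET substrate for 1.5 hr at room temperature.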

[4] = qHTS assay to identify small molecule agonists of the NFkB signaling pathway - cell viability counter screen (AID 1159515); also: series mostly up to about 61 µM; % is scaled to controls: 0 for no effect and ±100 for the full control effect; nearly all actives have a fitted effect of over 55% in size
How it was run: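 Luminescence from CellTiter-Glo (30 min, room temperature) gives viability, measured in the same wells as the beta-lactamase reporter read. Cells were NFkB-bla ME-180, 2,000 per well, treated 5 hr with compounds.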

[5] = qHTS assay to identify small molecule agonists of the endoplasmic reticulum stress response signaling pathway (AID 1159516; active = well fitted activation curve with a large enough effect in the signal ratio in the repeat runs, not every such curve was filed as active; the % refers to the signal ratio; also: % is scaled to controls: 0 for no effect and ±100 for the full control effect)
How it was run: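 Read-out is beta-lactamase cleavage of a FRET substrate (405 nm excitation; 460 and 530 nm emissions) in ESRE-bla HeLa cells after a 5 hr compound exposure at 37 C. Substrate incubation ran 2 hr at room temperature.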

[6] = qHTS assay to identify small molecule agonists of the endoplasmic reticulum stress response signaling pathway - cell viability counter screen (AID 1159517);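 also: HeLa cells carrying an ER stress response element beta-lactamase reporter; series mostly up to about 61 µM; % is scaled to controls: 0 for no effect and ±100 for the full control effect; nearly all actives have a fitted effect of over 50% in size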
How it was run: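 Counter-screen wells were identical to the reporter wells. Cells were plated at 1,500 per well and dosed for 5 hr, then read for luminescence 30 min after CellTiter-Glo addition.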

[7] = qHTS assay to identify small molecule antagonists of the retinoid-related orphan receptor gamma (ROR-gamma) signaling pathway - cell viability counter screen (AID 1159520; active = well fitted cell-killing curve with a large enough effect in the repeat runs; also: % is scaled to controls: 0 for no effect and ±100 for the full control effect; nearly all actives have a fitted effect of over 50% in size)
How it was run: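 Tet-on ROR gamma CHO cells were given compounds for 2 hr, then doxycycline hyclate at 1 uM final, and incubated 16 hr at 37 C. Viability was measured as ATP content by CellTiter-Glo luminescence.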

[8] = qHTS assay to identify small molecule agonists of the AP-1 signaling pathway - cell viability counter screen (AID 1159525); also: nearly all actives have a fitted effect of over 55% in size
How it was run: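 AP-1-bla ME-180 cells in Opti-MEM with 0.5% dialyzed FBS, compound exposure 5 h at 37 C in 15-point titration. Viability read in the same wells as ATP content by CellTiter-Glo luminescence, normalised to tetra-n-octylammonium bromide and DMSO controls.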

[9] = qHTS assay to identify small molecule agonists of the AP-1 signaling pathway (AID 1159526); also: % is scaled to controls: 0 for no effect and ±100 for the full control effect

CN1C(=O)CC(c2ccccc2)C1=O (stereo not drawn)
inactive: Potency [1] | Potency [2] | outcome [3] | outcome [4] | outcome [5] | outcome [6] | Potency [7] | outcome [8] | Potency [9]

CN1CCN(c2c(F)cc3c(=O)c(C(=O)O)cn(CCF)c3c2F)CC1
inactive: Potency [1] | Potency [2] | outcome [3] | outcome [4] | outcome [5] | outcome [6] | Potency [7] | outcome [8] | Potency [9]

O=C1CCCc2ccccc21
inactive: Potency [1] | Potency [2] | outcome [3] | outcome [4] | outcome [5] | outcome [6] | Potency [7] | outcome [8] | Potency [9]

CC1(C)C(=O)N(Cl)C(=O)N1Br
inactive: Potency [1] | Potency [2] | outcome [3] | outcome [4] | outcome [5] | outcome [6] | Potency [7] | outcome [8] | Potency [9]

CCOc1ccc(NS(=O)(=O)c2ccc(N)cc2)nn1
inactive: Potency [1] | Potency [2] | outcome [3] | outcome [4] | outcome [5] | outcome [6] | Potency [7] | outcome [8] | Potency [9]

COC(C)CCO (stereo not drawn)
inactive: Potency [1] | Potency [2] | outcome [3] | outcome [4] | outcome [5] | outcome [6] | Potency [7] | outcome [8] | Potency [9]

COC(=O)/C=C(/C)N
inactive: Potency [1] | Potency [2] | outcome [3] | outcome [4] | outcome [5] | outcome [6] | Potency [7] | outcome [8] | Potency [9]

CCCCCCn1c(=O)c2c(ncn2C)n(C)c1=O
inactive: Potency [1] | Potency [2] | outcome [3] | outcome [4] | outcome [5] | outcome [6] | Potency [7] | outcome [8] | Potency [9]

N#CSCC(=O)O
inactive: Potency [1] | Potency [2] | outcome [3] | outcome [4] | outcome [5] | outcome [6] | Potency [7] | outcome [8] | Potency [9]

CC(C)NCC(O)COc1ccc(CCOCC2CC2)cc1 (stereo not drawn)
inactive: Potency [1] | Potency [2] | outcome [3] | outcome [4] | outcome [5] | outcome [6] | Potency [7] | outcome [8] | Potency [9]

C=C(C)C(=O)OCCOP(=O)(O)O
inactive: Potency [1] | Potency [2] | outcome [3] | outcome [4] | outcome [5] | outcome [6] | Potency [7] | outcome [8] | Potency [9]

CCCNC(C)(C)COC(=O)c1ccccc1
inactive: Potency [1] | Potency [2] | outcome [3] | outcome [4] | outcome [5] | outcome [6] | Potency [7] | outcome [8] | Potency [9]

O=C(C(Cl)Cl)N1CCOC12CCCCC2
inactive: Potency [1] | Potency [2] | outcome [3] | outcome [4] | outcome [5] | outcome [6] | Potency [7] | outcome [8] | Potency [9]

NC(=O)Cc1cccc(C(=O)c2ccccc2)c1N
inactive: Potency [1] | Potency [2] | outcome [3] | outcome [4] | outcome [5] | outcome [6] | Potency [7] | outcome [8] | Potency [9]

Cc1ccsc1C(=CCCN1CCC[C@@H](C(=O)O)C1)c1sccc1C
inactive: Potency [1] | Potency [2] | outcome [3] | outcome [4] | outcome [5] | outcome [6] | Potency [7] | outcome [8] | Potency [9]

FC(F)(F)c1ccccc1
inactive: Potency [1] | Potency [2] | outcome [3] | outcome [4] | outcome [5] | outcome [6] | Potency [7] | outcome [8] | Potency [9]

CCOc1ccc2nc(N)sc2c1
inactive: Potency [1] | Potency [2] | outcome [3] | outcome [4] | outcome [5] | outcome [6] | Potency [7] | Potency [9]

CCOc1ccc(OCC)c(Cl)c1
inactive: Potency [1] | Potency [2] | outcome [3] | outcome [4] | outcome [5] | outcome [6] | Potency [7] | outcome [8] | Potency [9]

CCOc1ccc(NC(N)=O)cc1
inactive: Potency [1] | Potency [2] | outcome [3] | outcome [4] | outcome [5] | outcome [6] | Potency [7] | outcome [8] | Potency [9]

C=O
inactive: Potency [1] | Potency [2] | outcome [3] | outcome [4] | outcome [5] | outcome [6] | Potency [7] | outcome [8] | Potency [9]

O=c1oc2c(O)c(O)cc3c(=O)oc4c(O)c(O)cc1c4c23
inactive: Potency [1] | Potency [2] | outcome [3] | outcome [4] | outcome [5] | outcome [6] | activity, negative = cytotoxicity [7] 0.685% [at 19 µM] | viability change, negative = cytotoxic [8] 7.4% [at 15.8 µM] | activation [9] 21.4% [at 15.8 µM]

Cc1cc(NS(=O)(=O)c2ccc(N)cc2)nc(C)n1
inactive: Potency [1] | Potency [2] | outcome [3] | outcome [4] | outcome [5] | outcome [6] | Potency [7] | outcome [8] | Potency [9]

CCCCCCC
inactive: Potency [1] | Potency [2] | outcome [3] | outcome [4] | outcome [5] | outcome [6] | Potency [7] | outcome [8] | Potency [9]

FC(F)(F)C(F)(F)C(F)(F)C(F)(F)C(F)(F)C(F)(F)C(F)(F)C(F)(F)Br
inactive: Potency [1] | Potency [2] | outcome [3] | outcome [4] | outcome [5] | outcome [6] | Potency [7] | outcome [8] | Potency [9]

FC(F)(F)C(Cl)(Cl)Cl
inactive: Potency [1] | Potency [2] | outcome [3] | outcome [4] | outcome [5] | outcome [6] | Potency [7] | outcome [8] | Potency [9]

Oc1ccccc1C=NCc1ccccc1
inactive: Potency [1] | Potency [2] | outcome [3] | outcome [4] | outcome [5] | outcome [6] | Potency [7] | outcome [8] | Potency [9]
